The whole screen tested about 1,200 compounds, of which about 650 (54%) were called active. Roughly 5% stayed inconclusive and do not appear here.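 Rule for the calls: active = signal-lowering curve whose fitted half-maximal concentration is at or below ten times the top valid dose tested; inconclusive = flat curve with 30 to 70% inhibition, or poor fit; inactive = signal increase, flat within 30%, or potency beyond limit.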 So high a share suggests a set chosen from earlier hits. Not all results are given here. Results with a measured potency or affinity are listed apart.
Test: inhibitors of LMP1-driven NF-kB reporter, dose response, cell-based, HEK293, luciferase, cherry-pick (AID 588343)
Conditions: HEK293 LMP1 TES2 NF-kB luciferase reporter, 16 h; series mostly up to 35 µM

outcome, inactive:
O=[N+]([O-])c1ccc(/C=N/Nc2cc(Cl)nc(-c3ccccc3)n2)cc1
COC(=O)C1=C(C)N(c2cc(C)cc(C)c2)/C(=C/c2ccc(O)cc2)C1=O
COC(=O)c1ccc(/C=C(/NC(=O)c2ccccc2)C(=O)N2CCOCC2)cc1
CC[C@H]1OC(=O)[C@H](C)[C@@H](O[C@H]2C[C@@](C)(OC)[C@@H](O)[C@H](C)O2)[C@H](C)[C@@H](O[C@@H]2O[C@H](C)C[C@H](N(C)C)[C@H]2O)[C@](C)(O)C[C@@H](C)C(=NOCOCCOC)[C@H](C)[C@@H](O)[C@]1(C)O
Cc1nnc(NC(=O)CSc2nnc(Cc3cccn3C)n2CCc2ccccc2)s1
Cc1ccnc(SCCn2c(N3CCN(c4ccccc4)CC3)nc3c2c(=O)[nH]c(=O)n3C)n1
CSc1nc(N)nc(SCC(=O)C23CC4CC(CC(C4)C2)C3)c1C#N
O=C(O)/C=C/c1ccc(Cn2ccnc2)cc1
CC(C(=O)N=Nc1c(O)[nH]c2ccccc12)n1cnc2ccccc2c1=O (centres undefined)
Oc1[nH]c2ccccc2c1N=Nc1c(F)c(F)c(Cl)c(F)c1F
O=C(CCc1ccccc1Cl)N1CCN(S(=O)(=O)c2ccccc2)CC1
COc1ccc(-c2cnc(NCc3cc4c(cc3[N+](=O)[O-])OCO4)n2C)cc1
CC(C)c1nnc(NC(=O)c2ccc(N3C(=O)CCC3=O)cc2)s1
COC(=O)C(NS(=O)(=O)c1ccc(N2CCCC2=O)cc1)c1ccccc1 (centres undefined)
Cn1nc(-c2ccc(N3CCOCC3)c(NS(=O)(=O)c3ccccc3)c2)c2ccccc2c1=O
COc1ccc(OC)c2c1sc(=NC(=O)c1ccco1)n2C
CCCCCC(=O)N1C[C@@H](O)[C@H](n2cc(C3CC3)nn2)C[C@@H]1c1ccc(C)cc1
COc1ccc(S(=O)(=O)NC(CC(=O)NCc2ccco2)C(C)C)cc1 (centres undefined)
COc1ccc(C(=O)CSc2nnc(Cc3ccccc3)o2)cc1
CCCc1cc(=O)[nH]c(SCC(=O)NC2CCCCC2)n1
CN1C(=O)C(CC(=O)NC2CCCCC2)SC1=Nc1ccccc1 (centres undefined)
CCOCCCn1cnc2c3cc(F)ccc3n(C)c2c1=O
CCOC(=O)N1CCC(n2c(=S)[nH]c3ccccc3c2=O)CC1
COc1cc(Cl)cc(C(c2c(C(=O)O)[nH]c3ccccc23)c2c(C(=O)O)[nH]c3ccccc23)c1O
COc1ccc(CCNC(=O)CSc2ccsc2[N+](=O)[O-])cc1OC
COc1ccc(CCNC(=O)CSC(=O)c2ccccc2)cc1OC
O=C(c1noc2c1CCCC2)N1CCCCC1
COc1cc(/C=C(\C#N)c2ccccn2)ccc1OCc1ccccc1Cl
O=C(c1ccco1)N1CCN(S(=O)(=O)/C=C/c2ccccc2)CC1
CCN(CC(=O)Nc1ccc(NC(C)=O)cc1)C(=O)c1cccnc1Sc1ccc(C)c(C)c1
CCOC(=O)c1ccc(NC(=O)CSc2nc(N3CCOCC3)nc(N3CCOCC3)n2)cc1
COCCN1Cc2cccc(C(=O)N3CCN(c4cc(C)ccc4C)CC3)c2C1=O
O=C(c1cccs1)N1CC=C(c2ccccc2)CC1
Cn1cc(S(=O)(=O)N2CCN(C(=O)c3ccco3)CC2)c(=O)n(C)c1=O
CCOC(=O)c1ccc(NC(=S)N2CCSC2c2ccc(OC)cc2)cc1 (centres undefined)
COC(=O)C1=C(C)NC(C)=C(C(=O)OCC(C)C)C1c1ccccc1[N+](=O)[O-] (centres undefined)
O=C(O)C1CC(=O)N(c2ccc(Br)cc2)C1 (centres undefined)
CCCC(C)NC(C)C(=O)NC1CCCC1 (centres undefined)
CCCCCCNC(=O)O[C@]12C[C@@H](C(=O)OC)[C@@H](C(=O)OC)C[C@@]1(O)CN(S(=O)(=O)c1ccc(C)cc1)C2
Cc1nc(N)nc(SCc2ccc([N+](=O)[O-])cc2)c1N
Brc1cccc(-c2cnco2)c1
CC(C)NCC(O)COc1cccc2ccccc12 (centres undefined)
Cc1ccc(CCNC(=O)Cc2ccc(NC3=NC4CS(=O)(=O)CC4S3)cc2)cc1 (centres undefined)
Cc1ccc(NC(=S)NCc2cccs2)cc1
CC1=CC(=NOC(=O)/C=C/c2ccccc2)C=C(C)C1=O
CCC(=O)OC1c2ccccc2C(=O)N1Cc1ccccc1 (centres undefined)
O=C1CC(c2ccccc2)Oc2ccccc21 (centres undefined)
COc1ccccc1C1(CC(=O)O)CCOC(C)(C)C1 (centres undefined)
O=C(Cn1cc(CNC(=O)C2CCCCC2)nn1)Nc1cc(C(F)(F)F)ccc1Cl
COC(=O)c1[nH]c2ccc(C)cc2c1NC(=O)NC1CCCCC1
Cn1cc(CC(=O)NCCCN2CCCC2)c2ccccc21
O=C(NCCCN1CCCCC1)c1ccc2c(c1)NC(=O)c1ccccc1S2
CCCNC(=O)N1CCN(S(=O)(=O)c2ccc(C)c(C)c2)CC1
COc1ccc(S(=O)(=O)N2CCC(C(=O)NC3CC3)CC2)cc1OC
O=C(O)c1ccc(-n2cncn2)c([N+](=O)[O-])c1
O=S(=O)(N/N=C/c1ccccc1F)c1ccccc1
CCSc1nc2ccc(OC)cc2cc1C#N
O=[N+]([O-])c1cc(/C=N\O)ccc1Oc1ccc(F)cc1
CCOC(=O)c1sc2nc(C)nc(NCc3ccccc3)c2c1C
Cn1c(=O)c2ncn(CC(=O)O)c2n(C)c1=O
COc1ccc(C(Nc2ccccn2)c2oc(CO)cc(=O)c2O)cc1 (centres undefined)
Cc1ccc2c(c1)N(CC(=O)N1CCCC1)C(=O)c1cccnc1O2
O=C(NCc1ccccc1Cl)C1CCCN1S(=O)(=O)c1ccc(F)cc1 (centres undefined)
COc1ccc(S(=O)(=O)N2CCN(CC(=O)Nc3ccc(C)c(F)c3)CC2)cc1
Cc1ccc(C2=C/C(=C\c3cccnc3)C(=O)O2)cc1
O=C1c2ccccc2C(Nc2cccnc2)N1Cc1ccccc1 (centres undefined)
CC1S/C(=C(\C#N)C(=O)NCc2ccco2)N(Cc2ccco2)C1=O (centres undefined)
N=C1S/C(=C\c2ccccc2)C(=O)N1c1ccc(F)cc1
COc1ccc(NC(=O)C2CCCN(S(=O)(=O)c3cccc4nonc34)C2)c(OC)c1 (centres undefined)
Cc1ccc(C)c(N2CCN(S(=O)(=O)c3ccc4c(c3)CCN4C(=O)CCC(=O)O)CC2)c1
O=C(N1CCOCC1)N1CCN(S(=O)(=O)c2ccc(Cl)cc2)C1
COc1ccc(/C=C\C(=O)NCc2ccc3c(c2)cc(C)n3C)cc1OC
COc1ccc(/C=N/N=C/c2ccc(OC)c(OC)c2)cc1OC
Cc1cc(C)c(S(=O)(=O)Nc2nnc(CC(C)C)s2)c(C)c1
CC1(C)CC(NS(=O)(=O)c2ccc(F)cc2)CC(C)(C)N1
O=C(Nc1ccncc1)OCc1ccccc1
CN(C)CC(C)(C)CNS(=O)(=O)c1ccc(OC(F)(F)F)cc1
COc1ccc(NC(=O)COC(=O)/C=C/c2ccc(OC)c(S(=O)(=O)N3CCOCC3)c2)cc1
COc1ccc(C(=O)N2CC(=O)Nc3ccccc32)cc1S(=O)(=O)N1CCCC1
O=C(O)[C@@H]1[C@H]2C[C@H]3c4[nH]c5ccccc5c4CCN3C[C@@H]2CC[C@@H]1O
CCc1ccccc1N(CC(=O)NCc1ccco1)C(=O)c1snc(C(N)=O)c1N
CC(C)(C)C(=O)Nc1nnc(SCC(=O)Nc2ccc3c(c2)OCO3)s1
COC(=O)c1ccc(CSc2nc3c(c(=O)n2-c2ccc(C)cc2)SCC3)o1
COc1ccc(-n2c(SCC(=O)Nc3ccc4c(c3)OCO4)nc3c(c2=O)SCC3)cc1
Cc1cccc(C)c1NC(=O)CN(C)C(=O)c1ccc(-c2cccc(C(F)(F)F)c2)o1
O=C(Cn1ccc(C(F)(F)F)n1)Nc1cccc(S(=O)(=O)N2CCCCC2)c1
O=C(CN1CCN(S(=O)(=O)c2ccc(F)cc2)CC1)Nc1cccc(C(F)(F)F)c1
O=C(NCCc1cn2ccccc2n1)C1CCCCC1
NC(=O)N/N=C/c1ccc(N2CCOCC2)s1
Cc1ccc(-n2ccc(=O)c(C(=O)Nc3ccc(S(=O)(=O)N4CCOCC4)cc3)n2)cc1
Cc1ccc(CNC(=O)C(=O)NCC2OCCN2S(=O)(=O)c2ccc(Cl)cc2)cc1 (centres undefined)
CN(C)CCCC1(c2ccc(F)cc2)OCc2cc(C#N)ccc21 (centres undefined)
CC(=O)O[C@]1(C(C)=O)CC[C@H]2[C@@H]3C=C(C)C4=CC(=O)CC[C@@H]4[C@H]3CC[C@@]21C
CC(C)Oc1ccc(C2CC(=O)NC2=O)cc1 (centres undefined)
COc1ccc(/C(CC2OC(=O)c3ccccc32)=N\NC(N)=O)cc1 (centres undefined)
COc1cc(NC(=S)N2CCN(CCO)CC2)cc(OC)c1
Cc1ccc(/C=N/NC(=O)c2cc(-c3ccccc3)nc3ccccc23)o1
COC(=O)c1[nH]c2cccc(C)c2c1NC(=O)CN1CCCc2ccccc21
CCCCOc1ccc2c(c1)/C(=C(\C(Cl)=C(Cl)Cl)[N+](=O)[O-])N2
COCCNC(=O)C(=O)NCC1OCCN1C(=O)c1ccc(Cl)cc1 (centres undefined)
COCCCn1cnnc1SCC(=O)Nc1ccc(S(=O)(=O)N2CCCC2)cc1
CNc1ccc(Br)cc(C(=O)/C=C/c2cccc(OC)c2)c1=O
CN(CCNC(=O)C1CCN(S(=O)(=O)N2CCOCC2)CC1)CCc1ccccc1
Cn1cccc1/C=N/n1c(-c2ccc(Cl)cc2Cl)n[nH]c1=S

Source: PubChem BioAssay AID588343 (Broad Institute, 2011)
